From publication PMC5540273 (PLoS ONE, 2017) come the findings set out here.

Among the test systems are PIK3CG; PIKFYVE; PIM1; PIM2; PIM3; PIP5K1A; PIP5K1C; PIP5K2B; PKMYT1; PKN1; PKN2; PLK1; PLK2; PLK3; PLK4; PRKCD.
Settings in all cases: concentration: 1 μM, replicates: in singlicate; n = 1
The next assay has as its system T1, PIK4CB.
T1 construct: gene PI4KB

In the next assay the test system is T2, PIP5K2C.
T2 construct: gene PIP4K2C

A further assay relates to T3, PKAC-alpha.
T3 construct: gene PRKACA

Another assay relates to T4, PKAC-beta.
T4 construct: gene PRKACB
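Also: KINOMEscan kinase panel screen.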

`COc1cc(Nc2nccc(N3CCC(NC(=O)C(C)c4ccc(Cl)cc4)C3)n2)cc(OC)c1OC` (stereo not drawn) [GSK1379757]: the “%Inh” value in the assay on PIK3CG is recorded as 2%; with PIK4CB, 0%; with PIKFYVE, 0%; in the assay on PIM1 it was 0%; with PIM2, 0%; in the assay on PIM3 it was 0%. Moreover, the “%Inh” value was found to be 42% in the assay with PIP5K1A; 35% in the assay on PIP5K1C; 3% with PIP5K2B; 79% in the assay on PIP5K2C; 0% with PKAC-alpha; 0% in the assay with PKAC-beta. The “%Inh” value in the assay with PKMYT1 was found to be 0%; in the assay on PKN1 it was 19%; with PKN2, 0%; with PLK1 it was 0%; in the assay with PLK2, 0%; in the assay on PLK3, 0%. In addition, the “%Inh” value in the assay with PLK4 and in the assay with PRKCD was 0% in each case.

In the case of `CCCNC(=O)Nc1ccc(Oc2ncnc3ccn(C)c23)cc1`, the “%Inh” value in the assay with PIK3CG is 12%; in the assay on PIK4CB, 0%; in the assay on PIKFYVE, 0%; with PIM1, 0%; in the assay with PIM2, 5%; with PIM3, 0%. Besides, the “%Inh” value worked out at 0% in the assay on PIP5K1A; 17% in the assay on PIP5K1C; 47% in the assay on PIP5K2B; 27% in the assay with PIP5K2C; 0% in the assay on PKAC-alpha; 0% in the assay with PKAC-beta. Also, the “%Inh” value in the assay on PKMYT1 is 0%; with PKN1 it was 0%; in the assay on PKN2 it was 0%; in the assay on PLK1 it was 0%; in the assay on PLK2, 28%; in the assay with PLK3, 15%. Also, the “%Inh” value in the assay on PLK4 stood at 18%; in the assay on PRKCD, 33%.

As to `FC(F)(F)c1ccc(-c2ncn(CCCN3CCOCC3)c2-c2ccncc2)cc1` [SB-217780], the “%Inh” value with PIK3CG is given as 34%; in the assay on PIK4CB, 0%; with PIKFYVE it was 0%; with PIM1 it was 15%; in the assay on PIM2, 0%; in the assay with PIM3, 13%. For the same compound, the “%Inh” value with PIP5K1A worked out at 0%; in the assay on PIP5K1C, 36%; with PIP5K2B, 0%; in the assay on PIP5K2C, 27%; in the assay with PKAC-alpha it was 0%; with PKAC-beta, 10%. For the same compound, the “%Inh” value with PKMYT1 is reported as 0%; in the assay with PKN1 it was 43%; with PKN2, 48%; in the assay on PLK1, 5%; in the assay on PLK2, 0%; in the assay on PLK3, 0%. Further, the “%Inh” value in the assay with PLK4 is listed as 3%; in the assay on PRKCD it was 87%.

Regarding `COc1ccc(-c2cc3c(C)nc(N)nc3n([C@H]3CC[C@H](OCCO)CC3)c2=O)cn1`, the “%Inh” value with PIK4CB is given as 96.1%; with PIKFYVE, 11%; in the assay on PIM1, 0%; in the assay on PIM2 it was 44%; in the assay on PIM3, 0%; in the assay with PIP5K1A it was 0%. In addition, the “%Inh” value in the assay on PIP5K1C came to 1%; in the assay with PIP5K2B it was 2%; with PIP5K2C it was 9%; in the assay with PKAC-alpha, 3%; with PKAC-beta, 0%; in the assay with PKMYT1 it was 0%. Further, the “%Inh” value in the assay on PKN1 is 5%; in the assay with PKN2 it was 0%; in the assay on PLK1, 0%; in the assay with PLK2, 0%; in the assay with PLK3, 0%; with PLK4, 1%. For the same compound, the “%Inh” value in the assay on PRKCD came out at 2%.

For `Cc1cccc(-c2nc(Nc3ccc4c(cnn4C)c3)c3ccccc3n2)n1` [GW876731], the “%Inh” value in the assay on PIK3CG was found to be 0%; with PIK4CB it was 26%; in the assay on PIKFYVE, 91.5%; in the assay on PIM1, 8%; with PIM2, 1%; in the assay with PIM3, 21%. Besides, the “%Inh” value is 0% in the assay with PIP5K1A; 0% in the assay on PIP5K1C; 0% in the assay with PIP5K2B; 0% in the assay with PIP5K2C; 0% in the assay with PKAC-alpha; 14% in the assay with PKAC-beta. For the same compound, the “%Inh” value in the assay with PKMYT1 is reported as 4%; in the assay with PKN1, 55%; in the assay on PKN2, 33%; with PLK1, 7%; with PLK2, 0%; in the assay with PLK3 it was 0%. The “%Inh” value in the assay on PLK4 came to 13%; in the assay with PRKCD, 5%.

With `O=C(Nc1n[nH]c2cc(-c3ccccc3F)ccc12)C1CC1` [SB-733371], the “%Inh” value with PIK3CG worked out at 6%; in the assay on PIK4CB, 0%; in the assay on PIKFYVE, 10%; in the assay on PIM1, 0%; in the assay with PIM2, 0%; with PIM3, 0%. The “%Inh” value is 32% with PIP5K1A; 0% with PIP5K1C; 24% in the assay on PIP5K2B; 0% in the assay with PIP5K2C; 0% with PKAC-alpha; 20% in the assay with PKAC-beta. Further, the “%Inh” value worked out at 0% with PKMYT1; 0% with PKN1; 14% with PKN2; 0% with PLK1; 0% in the assay with PLK2; 3% in the assay with PLK3. Further, the “%Inh” value came to 9% in the assay on PLK4 and 0% with PRKCD.

With `CCn1c(-c2nonc2N)nc2ccccc21` [SB-693162/GW549034], the “%Inh” value is reported as 0% in the assay with PIK3CG; 29% in the assay on PIK4CB; 0% in the assay on PIKFYVE; 0% in the assay on PIM1; 0% in the assay with PIM2; 8% in the assay with PIM3. The “%Inh” value is 23% in the assay on PIP5K1A; 8% with PIP5K1C; 0% in the assay on PIP5K2B; 0% in the assay with PIP5K2C; 0% in the assay on PKAC-alpha; 0% in the assay with PKAC-beta. Also, the “%Inh” value was determined as 0% in the assay on PKMYT1; 0% in the assay with PKN1; 0% with PKN2; 62% with PLK1; 21% with PLK2; 34% in the assay on PLK3. In addition, the “%Inh” value in the assay on PLK4 was determined as 30%; in the assay with PRKCD it was 0%.

Take `CCCC(=O)Nc1n[nH]c2ncc(-c3cccc4ccccc34)cc12` [SB-642057]: the “%Inh” value in the assay on PIK3CG came to 10%; with PIK4CB it was 39%; in the assay with PIKFYVE, 0%; in the assay on PIM1 it was 10%; with PIM2, 0%; in the assay with PIM3 it was 2%. For the same compound, the “%Inh” value stood at 0% in the assay on PIP5K1A; 34% in the assay on PIP5K1C; 0% with PIP5K2B; 13% in the assay with PIP5K2C; 0% in the assay on PKAC-alpha; 0% in the assay on PKAC-beta. Further, the “%Inh” value with PKMYT1 stood at 22%; in the assay with PKN1, 19%; in the assay on PKN2 it was 0%; with PLK1 it was 0%; with PLK2, 0%; with PLK3 it was 1%. In addition, the “%Inh” value in the assay with PLK4 was 13%; in the assay on PRKCD, 0%.

Regarding `Cc1nc(N(C)[C@H]2CN(C(=O)CC#N)CC[C@H]2C)c2cc[nH]c2n1`, the “%Inh” value with PIK3CG is recorded as 0%; in the assay on PIK4CB, 0%; in the assay on PIKFYVE, 2%; in the assay on PIM1 it was 0%; with PIM2, 0%; with PIM3 it was 0%. Further, the “%Inh” value in the assay on PIP5K1A came out at 0%; with PIP5K1C, 0%; with PIP5K2B, 0%; in the assay on PIP5K2C it was 0%; in the assay with PKAC-alpha, 17%; in the assay on PKAC-beta, 0%. For the same compound, the “%Inh” value in the assay with PKMYT1 was 4%; in the assay with PKN1 it was 0%; in the assay on PKN2 it was 12%; in the assay with PLK1, 0%; with PLK2 it was 5%; with PLK3, 0%. Moreover, the “%Inh” value in the assay on PLK4 turned out to be 0%; in the assay on PRKCD it was 2%.

Regarding `Cc1nnc(-c2ccc(C)c(-c3ccc(C(=O)O)cc3)c2)o1` [GW608005], the “%Inh” value is reported as 0% in the assay on PIK3CG; 0% in the assay on PIK4CB; 0% with PIKFYVE; 18% with PIM1; 0% in the assay on PIM2; 0% in the assay with PIM3. For the same compound, the “%Inh” value in the assay on PIP5K1A was determined as 0%; in the assay with PIP5K1C it was 6%; in the assay with PIP5K2B it was 0%; with PIP5K2C, 0%; with PKAC-alpha, 0%; in the assay with PKAC-beta, 0%. The “%Inh” value in the assay on PKMYT1 is 0%; in the assay on PKN1, 28%; with PKN2, 0%; with PLK1 it was 0%; in the assay on PLK2, 0%; with PLK3, 0%. Besides, the “%Inh” value with PLK4 and with PRKCD was 0% throughout.

In the case of `CCC(=O)c1c(-c2ccccc2)c2cc(Cl)ccc2c(=O)n1Cc1ccc(C(=O)O)cc1`, the “%Inh” value with PIK3CG, with PIK4CB, in the assay with PIKFYVE, in the assay with PIM1, in the assay on PIM2 and with PIM3 was 0% in each case. The “%Inh” value with PIP5K1A stood at 18%; in the assay with PIP5K1C, 15%; with PIP5K2B, 0%; with PIP5K2C it was 16%; with PKAC-alpha it was 0%; in the assay on PKAC-beta it was 0%. For the same compound, the “%Inh” value amounted to 1% in the assay on PKMYT1; 0% in the assay with PKN1; 0% in the assay on PKN2; 0% in the assay on PLK1; 7% with PLK2; 0% with PLK3. Besides, the “%Inh” value with PLK4 and in the assay on PRKCD was 0% throughout.
